The values below come from PubChem BioAssay (EPA / NIEHS).

Inconclusive results are not listed. The source made the active and inactive calls. Rule for the calls: active = hit-call score of the fitted dose curve at least 0.9, where 1 is the maximum; inconclusive = response in the unintended direction; inactive = score below 0.9.

For orientation: AC50 means the concentration at which the activity in the assay is half-maximal.

Chain of human Serotonin, 5-Hydroxytryptamine Receptor 2A (5HT2A), HTR2A (gene 3356) (P28223 whole entry, looked up): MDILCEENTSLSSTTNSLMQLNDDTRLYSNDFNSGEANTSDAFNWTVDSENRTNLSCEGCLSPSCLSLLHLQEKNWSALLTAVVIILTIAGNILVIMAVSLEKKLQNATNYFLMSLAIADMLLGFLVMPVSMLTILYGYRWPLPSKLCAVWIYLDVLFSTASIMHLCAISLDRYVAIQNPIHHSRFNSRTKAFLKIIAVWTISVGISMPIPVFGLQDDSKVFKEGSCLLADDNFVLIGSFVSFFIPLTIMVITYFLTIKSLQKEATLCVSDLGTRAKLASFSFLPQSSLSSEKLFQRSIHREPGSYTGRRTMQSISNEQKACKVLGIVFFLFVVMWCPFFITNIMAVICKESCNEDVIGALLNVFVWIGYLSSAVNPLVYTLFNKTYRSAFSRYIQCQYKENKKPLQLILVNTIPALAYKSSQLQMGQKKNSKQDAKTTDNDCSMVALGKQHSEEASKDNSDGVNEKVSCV
Chain of human Serotonin, 5-Hydroxytryptamine Receptor 5A (5HT5A), HTR5A (gene 3361) (P47898 whole entry, looked up): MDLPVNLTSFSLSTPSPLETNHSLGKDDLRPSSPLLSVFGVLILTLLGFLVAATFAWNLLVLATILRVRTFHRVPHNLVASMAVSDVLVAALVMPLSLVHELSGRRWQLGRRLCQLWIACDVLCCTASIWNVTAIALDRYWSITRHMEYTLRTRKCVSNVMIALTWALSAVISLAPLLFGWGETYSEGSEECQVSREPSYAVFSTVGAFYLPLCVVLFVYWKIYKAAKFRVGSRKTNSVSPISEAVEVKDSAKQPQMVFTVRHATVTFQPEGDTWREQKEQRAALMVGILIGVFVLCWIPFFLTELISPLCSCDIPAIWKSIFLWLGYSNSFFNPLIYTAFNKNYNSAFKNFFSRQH

One test has as its target human Serotonin, 5-Hydroxytryptamine Receptor 2A (5HT2A), HTR2A (gene 3356) (UniProt P28223). Description: NVS_GPCR_h5HT2A: NovaScreen (NVS) G Protein-Coupled Receptor Assay for human Serotonin, 5-Hydroxytryptamine Receptor 2A (5HT2A) (AID 2283249). In short, it runs like this:
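Radioligand displacement on human cortex tissue extract, counted by filtration and scintillation 1.5 h post-dosing. Initial single-concentration screen at 25 uM in duplicate, concentration series in follow-up; DMSO as baseline.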
Turning to `CCCCC(CC)COC(=O)CC(C(=O)OCC(CC)CCCC)S(=O)(=O)O` (configuration not stated), the result was inactive.
As for `Oc1ccc2c(c1)OC[C@@H](N1CCC(O)(c3ccc(F)cc3)CC1)[C@H]2O`, the compound was called inactive.
In the case of `NC(=O)Cn1c(=O)cc(CCN2CCN(c3nccc4sccc34)CC2)c2ccc(F)cc21`, the AC50 is 2.29 nM (active).

In another test the test system is guinea pig Muscarinic, Peripheral (Mperiperal) Receptor, Non-selective Binding, gene 100379235. Description: NVS_GPCR_gMPeripheral_NonSelective: NovaScreen (NVS) G Protein-Coupled Receptor Assay for guinea pig Muscarinic, Peripheral (Mperiperal) Receptor, Non-selective Binding (AID 2283250). As for the experimental part:
NVS_GPCR_gMPeripheral_NonSelective is a biochemical, single-readout assay that uses extracted gene-proteins from Guinea pig bladder membranes in a tissue-based cell-free assay. Measurements were taken 1 hour after chemical dosing in a 48-well plate.NVS_GPCR_gMPeripheral_NonSelective is one of one assay component(s) measured or calculated from the NVS_GPCR_gMPeripheral_NonSelective assay. It is designed to make measurements of radioligand binding, a form of binding reporter, as detected with scintillation counting signals by Filter-based radiodetection technology.Data from the assay component NVS_GPCR_gMPeripheral_NonSelective was analyzed into 1 assay endpoint. This assay endpoint, NVS_GPCR_gMPeripheral_NonSelective, was analyzed in the positive analysis fitting direction relative to DMSO as the negative control and baseline of activity. Using a type of binding reporter, loss-of-signal activity can be used to understand changes in the binding as they relate to the gene Chrm3. Furthermore, this assay endpoint can be referred to as a primary readout, because the performed assay has only produced 1 assay endpoint. To generalize the intended target to other relatable targets, this assay endpoint is annotated to the gpcr intended target family, where the subfamily is rhodopsin-like receptor.
Binding assays used specific radioligands (tritiated, iodinated) with non-radioactive competitive displacement ligands in agonist or antagonist protocols (as indicated) and various reference compounds and inhibitors to titrate specific binding to receptors and transporters. Most enzyme assays (CYPs, kinases, phosphatases, proteases, HDACs) used recombinant protein and specific substrates (fluorescence mostly, some colorimetric and radioactive) and inhibitors, followed by a biochemical separation of substrate and product. All assays for the biochemical HTS were initially run in duplicate at a single concentration (10 uM for CYP450 assays and 25 uM for all others). Assay-chemical combinations meeting a pre-defined threshold (e.g., 30% inhibition and other criteria defined below) were then run in singleton concentration-response format with maximum concentration of 20 uM for CYPs and 50 uM for all others. Each assay was run with positive and negative controls, and concurrent controls on every plate. The follow-up (secondary) screen tested active chemical-pairs in concentration series, as well as a few additional assays not tested in the primary screen, some selected negative inactives, and several cases re-run in the concentration series for confirmatory purposes.
`COc1ccc(S(=O)(=O)N2C(=O)[C@@](c3ccccc3OC)(N3C[C@H](O)C[C@H]3C(=O)N(C)C)c3cc(Cl)ccc32)c(OC)c1`: the AC50 is 13.8 µM (active).
`CNCc1cc(F)ccc1Oc1ccc(Cl)c(Cl)c1`: the AC50 was 25 µM (active).
For `COc1ccc2c(c1)c(CC(=O)O)c(C)n2C(=O)c1ccc(Cl)cc1`, the compound was classed as inactive.
Take `Cc1nc(-c2ccc3c(c2)CCN(CCC2CCC(NC(=O)/C=C/c4ccc(F)cc4)CC2)CC3)no1` (configuration not stated): the AC50 is 0.483 µM (active).
Turning to `CCCCC(CC)COC(=O)CC(C(=O)OCC(CC)CCCC)S(=O)(=O)O` (configuration not stated), the AC50 is 25 µM (active).
In the case of `CN1CCN(Cc2cc(-c3ccc4[nH]c(=O)oc4c3)co2)[C@@H](c2ccc(F)cc2)C1`, the compound was classed as inactive.
As to `NC(=O)Cn1c(=O)cc(CCN2CCN(c3nccc4sccc34)CC2)c2ccc(F)cc21`, the outcome was inactive.
For `CCOC(=O)CCC(=O)OCC`, the compound was classed as inactive.

Another test concerns the target human Serotonin, 5-Hydroxytryptamine Receptor 5A (5HT5A), HTR5A (gene 3361) (UniProt P47898). Description: NVS_GPCR_h5HT5A: NovaScreen (NVS) G Protein-Coupled Receptor Assay for human Serotonin, 5-Hydroxytryptamine Receptor 5A (5HT5A) (AID 2283251). In short, it runs like this:
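Membranes from HEK293 cells, radioligand binding read by filtration and scintillation after 1 h. Single-concentration duplicate testing at 25 uM, then concentration-response for actives; positive-direction fitting relative to DMSO.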
For the compound `COc1cc(-c2nc(NC(=O)c3cc4cc(C)cc(C)c4n3CC(=O)O)sc2CCC2CCCCC2)c(OC)cc1Cl`, the compound was called inactive.
Consider `Nc1nc(N)c2nc(CNc3ccc(C(=O)N[C@@H](CCC(=O)O)C(=O)O)cc3)cnc2n1`, for which the AC50 is 6.28 µM (active).
With `CCCCC(CC)COC(=O)CC(C(=O)OCC(CC)CCCC)S(=O)(=O)O` (configuration not stated), the AC50 was 7.45 µM (active).
As for `CN1CCN(Cc2cc(-c3ccc4[nH]c(=O)oc4c3)co2)[C@@H](c2ccc(F)cc2)C1`, the AC50 was 9.14 µM (active).
Still for that read-out and setting: the same measure for `NC(=O)Cn1c(=O)cc(CCN2CCN(c3nccc4sccc34)CC2)c2ccc(F)cc21`: 0.834 µM (active).

Another test deals with guinea pig Opioid, Kappa 1 Receptor (OpiateK), OPRK1 (gene 100135587) (UniProt P41144). Description: NVS_GPCR_gOpiateK: NovaScreen (NVS) G Protein-Coupled Receptor Assay for guinea pig Opioid, Kappa 1 Receptor (OpiateK) (AID 2283252).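 Note: radioligand displacement from kappa opioid receptor in guinea pig cerebellar membranes; active means reduced radioligand binding relative to DMSO.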 In short, it runs like this: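 Radioligand competition binding using guinea pig cerebellum membrane fraction; 2 h exposure; filter radiodetection. Single concentration 25 uM (duplicate), follow-up concentration-response for actives.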
Chain of guinea pig Opioid, Kappa 1 Receptor (OpiateK), OPRK1 (gene 100135587) (P41144 whole entry, looked up): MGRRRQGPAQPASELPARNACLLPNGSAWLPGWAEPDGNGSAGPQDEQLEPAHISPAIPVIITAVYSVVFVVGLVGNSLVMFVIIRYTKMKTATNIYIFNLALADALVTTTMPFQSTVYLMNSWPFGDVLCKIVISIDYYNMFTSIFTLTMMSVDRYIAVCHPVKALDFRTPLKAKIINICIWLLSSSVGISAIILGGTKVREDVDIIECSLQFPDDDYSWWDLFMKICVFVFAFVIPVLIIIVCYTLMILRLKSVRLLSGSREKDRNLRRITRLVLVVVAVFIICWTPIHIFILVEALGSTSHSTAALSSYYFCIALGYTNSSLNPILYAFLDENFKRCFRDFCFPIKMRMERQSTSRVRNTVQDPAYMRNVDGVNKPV
Turning to `CNCc1cc(F)ccc1Oc1ccc(Cl)c(Cl)c1`, the AC50 is 12.7 µM (active).
`COCCOC[C@H](CC1(C(=O)NC2CCC(C(=O)O)CC2)CCCC1)C(=O)Oc1ccc2c(c1)CCC2` (some centres not stated): the compound was called inactive.
Regarding `Cc1nc(-c2ccc3c(c2)CCN(CCC2CCC(NC(=O)/C=C/c4ccc(F)cc4)CC2)CC3)no1` (configuration not stated), the AC50 was 0.262 µM (active).
On to `COc1cc(S(=O)(=O)O)c(C)cc1N=Nc1c(O)ccc2cc(S(=O)(=O)O)ccc12`, for which the outcome was inactive.
Regarding `CCc1c(C(=O)NN2CCCCC2)nn(-c2ccc(Cl)cc2Cl)c1-c1ccc(Br)cc1`, the AC50 was 9.97 µM (active).
Turning to `CN1CCN(Cc2cc(-c3ccc4[nH]c(=O)oc4c3)co2)[C@@H](c2ccc(F)cc2)C1`, the compound was called inactive.
